HTT cytoprotect: protects HTT-Q103 PC12 cells, measured by ATP; AID 1471; Potency, µM (top dose mostly 56.4 µM), usual class: activators; PC12 HTT-Q103 induced, cytoprotection, ATP luminescence, 40 h; 230,000 compounds, 0.14% hits; further: nearly all actives have a fitted effect of over 45% in size
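PC12 cells with ecdysone-inducible HTT exon 1 Q103-GFP, induced with 100 nM tebufenozide and co-treated with library compounds in a dose series (1536-well, 1500 cells/well). Cytoprotection read as ATP content by ATPlite luminescence.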
HPGD inh: inhibitors of human 15-hydroxyprostaglandin dehydrogenase (HPGD). 150,000 compounds, 4.3% hits. Potency, µM, hits mostly inhibitors. purified HPGD, NADH fluorescence kinetic, PGE2 substrate. P15428; active means well fitted inhibition curve with a large enough effect, not every such curve was filed as active; inconclusive means small, poorly fitted or top-dose-only effect, or another doubt; inactive means no such curve, though single readings can be large or run the other way
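20 nM HPGD preincubated 15 min at room temperature with compound in 50 mM Tris-HCl pH 8, 0.01% Tween 20. Started with 1 mM NAD+ and 30 uM prostaglandin E2; NADH fluorescence (360/450 nm) read 5 times over 30-s intervals, last minus first.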
HTT aggregate: inhibitors of mutant huntingtin aggregate formation in PC12 cells; PC12 HttQ103-GFP aggregates, Acumen cytometry, 40 h; Potency, µM (doses to about 46.1 µM), usual class: inhibitors; 220,000 compounds, 1.1% hits; further: nearly all actives have a fitted effect of over 60% in size
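Multiplexed with ATP-based cell death, this channel scores GFP aggregates in PC12 cells expressing inducible HTTex1-Q103-GFP. Induction used 100 nM tebufenozide; compounds were tested in concentration series.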
ALDH1A1 inh: ALDH1A1 (human) enzyme inhibition; P00352; Purified ALDH1A1, NADH fluorescence, propionaldehyde substrate; Potency, µM (doses to about 75.3 µM), usual class: inhibitors; 220,000 compounds, 7.3% hits; AID 1030; active means well fitted inhibition curve with a large enough effect, not every such curve was filed as active; inconclusive means small, poorly fitted or top-dose-only effect, or another doubt; inactive means no such curve, though single readings can be large or run the other way
Target sequence (P00352 whole entry, looked up): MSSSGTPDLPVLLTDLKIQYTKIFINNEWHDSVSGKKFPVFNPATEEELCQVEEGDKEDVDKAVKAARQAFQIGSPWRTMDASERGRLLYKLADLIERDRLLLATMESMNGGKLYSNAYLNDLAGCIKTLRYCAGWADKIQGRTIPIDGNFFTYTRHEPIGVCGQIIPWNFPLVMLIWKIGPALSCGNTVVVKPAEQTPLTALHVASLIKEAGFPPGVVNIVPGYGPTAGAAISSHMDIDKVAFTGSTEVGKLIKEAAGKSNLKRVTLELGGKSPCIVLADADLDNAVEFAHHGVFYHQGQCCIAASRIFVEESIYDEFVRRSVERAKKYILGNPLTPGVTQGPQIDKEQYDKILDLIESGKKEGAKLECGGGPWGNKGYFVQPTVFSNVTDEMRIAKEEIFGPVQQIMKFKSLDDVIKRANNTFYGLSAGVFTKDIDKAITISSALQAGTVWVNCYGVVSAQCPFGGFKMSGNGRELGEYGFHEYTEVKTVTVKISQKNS
Lamin A splicing: changes lamin A minigene splicing in HeLa cells; HeLa LMNA splicing GFP/RFP minigene ratio, 48 h; Potency, µM (highest dose often 46.1 µM), usual class: inhibitors; 200,000 compounds, 0.01% hits; AID 1487; active means well fitted inhibition curve with a large enough effect in the signal ratio, with a control signal flat, not every such curve was filed as active; inconclusive means small, poorly fitted or top-dose-only effect, or effect the other way, or a change in a side signal; the % refers to the signal ratio
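S3 HeLa stable clones carrying a lamin A-EGFP splicing minigene plus DsRed2 were seeded at 600 cells/well in Opti-MEM with 2% FBS, pin-dosed and incubated 48 h at 37°C. Acumen cytometry (488 nm) gave the GFP/RFP total-intensity ratio.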
Of the large screens only hits and unclear results are named; the others gave an inactive call. An excerpt weighted towards active compounds, which were near 8.8% of everything screened. Unless noted, the call rests on the fitted dose curve; in most records, active means well fitted curve in the direction sought with a large enough effect; inconclusive means small, poorly fitted or top-dose-only effect, or another doubt; inactive means no such curve, though single readings can be large; an effect the other way counts as inactive or inconclusive.

CCOc1ccc(CN2C(=O)c3ccccc3Sc3ccc(C(=O)O)cc32)cc1	none (no result: HTT cytoprotect, HPGD inh, HTT aggregate, ALDH1A1 inh)
CCCCCN1C=CC=C/C1=C\C=C(C#N)C#N	ALDH1A1 inh 0.45µM (no result: HPGD inh, Lamin A splicing)
CN(C)CCCNc1ncnc2scc(-c3ccccc3)c12	ALDH1A1 inh 17.8µM (no result: HPGD inh, Lamin A splicing)
O=c1c(-c2cc(F)cc(F)c2)nc2cnc(Nc3ccccc3)nc2n1C[C@H]1CCCO1	none (no result: HPGD inh, HTT aggregate)
Cc1cccc(NC(=S)Nn2cnnc2)c1C	ALDH1A1 inh 7.94µM (no result: HTT cytoprotect, HPGD inh, HTT aggregate, Lamin A splicing)
CCOC(=O)c1ccc(NC(=O)NC2CC3CCC(C2)N3Cc2nnnn2Cc2ccco2)cc1 (configuration not stated)	ALDH1A1 inh 12.6µM
O=C(NCC1CCCO1)c1ccc(COCC(F)(F)C(F)F)cc1 (configuration not stated)	HPGD inh 14µM
Cc1ccc(C(=O)NCCc2ccc(S(=O)(=O)N3CCCC3)cc2)cc1	ALDH1A1 inh inconclusive (no result: HPGD inh)
NC(=S)NNc1cccc(Cl)c1	ALDH1A1 inh 1.6µM
COc1ccc(CCn2ccc(O)c(Cc3c(F)cccc3Cl)c2=O)cc1OC	none (no result: HPGD inh)
COc1ccc(NC2CC(=O)N(c3cc([N+](=O)[O-])ccc3C)C2=O)cc1 (configuration not stated)	ALDH1A1 inh inconclusive (no result: HPGD inh)
CC1(C(=O)O)NCCc2cc(O)c(O)cc21 (configuration not stated)	ALDH1A1 inh inconclusive (no result: HPGD inh, HTT aggregate, Lamin A splicing)
C/C(=N\NC(=O)COc1ccc(C)cc1[N+](=O)[O-])c1cccs1	ALDH1A1 inh 14.1µM, Lamin A splicing inconclusive (no result: HPGD inh)
CCOc1ccc2nc(NC(=O)CSc3ccc(Cl)cc3)sc2c1	none
Cc1cccc(-n2ncc3c(NC(C)C)ncnc32)c1	HTT aggregate 11µM, Lamin A splicing inconclusive
Cc1cc2c(nn1)CCc1c-2no[n+]1[O-]	none (no result: HPGD inh, ALDH1A1 inh, Lamin A splicing)
Cc1ccc(NS(=O)(=O)c2ccc(C(=O)N3CCN(c4ncccn4)CC3)cc2)cc1	HTT aggregate 2.51µM, Lamin A splicing inconclusive (no result: HPGD inh)
O=C1C(=O)N(CNc2ccccn2)c2ccccc21	ALDH1A1 inh 3.16µM
O=C(CSc1ccc(-c2ccco2)nn1)c1ccccc1	ALDH1A1 inh 8.91µM
CCOC(=O)c1ccc(N2C(=O)CC(SCC(N)C(=O)OCC)C2=O)cc1 (configuration not stated)	HTT aggregate inconclusive, ALDH1A1 inh 3.5µM
COC(=O)c1cc(NC(=O)Cc2ccccc2[N+](=O)[O-])cc(C(=O)OC)c1	none
O=c1[nH]c(/C=C2\C=Nc3ccccc32)c(O)n1Cc1ccccc1F	ALDH1A1 inh 13µM (no result: HPGD inh)
O=C(NCCS(=O)(=O)N1CCN(c2ccccc2)CC1)C(c1ccccc1)c1ccccc1	none (no result: HTT cytoprotect, HPGD inh, HTT aggregate, ALDH1A1 inh)
NS(=O)(=O)c1cccc(NS(=O)(=O)c2ccc(/C=C/C(=O)OCC(=O)c3ccccc3)cc2)c1	none (no result: HTT cytoprotect, HPGD inh)
COc1ccc2c(c1O)C(=O)c1ccccc1C2=O	none (no result: HPGD inh, Lamin A splicing)
COc1ccc(S(=O)(=O)N(C)CC(=O)Nc2ccccc2OC)cc1C	none
Cc1ccccc1-n1c(-c2csc3ccccc23)n[nH]c1=S	HPGD inh 16µM, ALDH1A1 inh 22µM (no result: HTT cytoprotect)
CC1CCCN(c2nc(N(C)c3ccccc3)nc(N)c2[N+](=O)[O-])C1 (configuration not stated)	ALDH1A1 inh inconclusive (no result: HPGD inh, Lamin A splicing)
CC(=O)c1cc(NC(=O)c2cccc(C(F)(F)F)c2)c(=O)oc1C	HTT aggregate inconclusive, ALDH1A1 inh 3.55µM (no result: HPGD inh, Lamin A splicing)
COc1ccc(OC)c(N=C(N)N=C(N)N)c1	none (no result: HPGD inh)
COc1ccc(NC(=S)NC(NC(=O)c2ccccc2Cl)C(Cl)(Cl)Cl)c([N+](=O)[O-])c1 (configuration not stated)	ALDH1A1 inh 8.9µM
O=C1C=C(Nc2ccccc2)c2ccccc2C1=O	HTT aggregate 4.47µM, Lamin A splicing inconclusive (no result: HPGD inh)
